# Source: PubChem BioAssay (Tox21)
# Where “and” joins values, the source holds several entries; their conditions need not be identical. Equal entries are not always repeated. Records with an inconclusive call do not appear. Entries that show only a call come without a potency. The source holds several records for some structures; these can differ, active in one and inactive in another. Calls of active or inactive are those of the source. Unless noted, calls come from the whole dose curve; as a rule, active = well fitted curve in the direction sought with a large enough effect in the repeat runs; inconclusive = weak or mixed curves; inactive = no such curve, though single readings can be large; an effect the other way counts as inactive or inconclusive.
# How the values were obtained:
# [1] = A CellTox Green Cytotoxicity Assay to monitor cytotoxicity in HEK293 cells - 32 hour (AID 1224881); note: nearly all actives have a fitted effect of over 40% in size; note: potency is the fitted concentration of half-maximal effect
# Procedure, shortened: (§1)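 Fluorescence from a DNA-binding dye excluded by viable cells was measured repeatedly in the same HEK293 wells (600 cells/well) during continuous compound exposure at 37 C. Each assay gives one read point: 0, 8, 16, 24, 32 or 40 h.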
# [2] = A CellTox Green Cytotoxicity Assay to monitor cytotoxicity in HepG2 cells - 0 hour (AID 1224882); note: nearly all actives have a fitted effect of over 35% in size
# Procedure, shortened: (§2)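 Real-time cytotoxicity: fluorescence of a cell-impermeant cyanine dye binding DNA of dead HepG2 cells, measured repeatedly (0–40 h) during compound exposure at 37 C. Cells seeded 600/well with reagent, dosed after 5 h.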
# [3] = A CellTox Green Cytotoxicity Assay to monitor cytotoxicity in HepG2 cells - 32 hour (AID 1224883); note: nearly all actives have a fitted effect of over 50% in size; note: potency is the fitted concentration of half-maximal effect
# Procedure, shortened: as §2
# [4] = A CellTox Green Cytotoxicity Assay to monitor cytotoxicity in HEK293 cells - 8 hour (AID 1224884); note: nearly all actives have a fitted effect of over 35% in size; note: potency is the fitted concentration of half-maximal effect
# Procedure, shortened: as §1
# [5] = qHTS RealTime-Glo MT Cell Viability Assay in HepG2 cells - 16 hour (AID 1224885); note: nearly all actives have a fitted effect of over 50% in size; note: potency is the fitted concentration of half-maximal effect
# Procedure, shortened: (§3)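 Tox21 10K library screened in qHTS format on HepG2 cells carrying RealTime-Glo reagents. Compounds were added after a 5 h preincubation, and the luminescent signal from continuous culture was measured repeatedly during 40 h treatment.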
# [6] = qHTS RealTime-Glo MT Cell Viability Assay in HEK293 cells - 24 hour (AID 1224886); note: nearly all actives have a fitted effect of over 50% in size; note: potency is the fitted concentration of half-maximal effect
# Procedure, shortened: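 Luminescence generated by NanoLuc from substrate produced by living HEK293 cells served as the viability signal. Each value reflects the reading at its stated time point during continuous 40 h compound exposure at 37 C.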
# [7] = qHTS RealTime-Glo MT Cell Viability Assay in HEK293 cells - 8 hour (AID 1224887); note: nearly all actives have a fitted effect of over 50% in size; note: potency is the fitted concentration of half-maximal effect
# Procedure, shortened: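 Luminescence, which tracks viable cell number through reduction of the prosubstrate to a NanoLuc substrate, was read over continuous 37 C culture. Cells (600/well) were premixed with reagent and rested 5 h before 23 nL of compound in DMSO was pinned.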
# [8] = A CellTox Green Cytotoxicity Assay to monitor cytotoxicity in HEK293 cells - 16 hour (AID 1224888); note: nearly all actives have a fitted effect of over 35% in size; note: potency is the fitted concentration of half-maximal effect
# Procedure, shortened: as §1
# [9] = qHTS RealTime-Glo MT Cell Viability Assay in HepG2 cells - 0 hour (AID 1224889); note: nearly all actives have a fitted effect of over 50% in size; note: potency is the fitted concentration of half-maximal effect
# Procedure, shortened: as §3
# [10] = qHTS assay to identify small molecule antagonists of the estrogen receptor alpha (ER-alpha) signaling pathway using the BG1 cell line in the presence of 0.1 nM 17-beta-estradiol - cell viability counter screen (AID 1259241); note: nearly all actives have a fitted effect of over 40% in size; note: potency is the fitted concentration of half-maximal effect
# Procedure, shortened: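 Cells were plated and left 24 hr, compounds in DMSO were pinned in, 17beta-estradiol was added to 0.1 nM final, and after 22 hr CellTiter-Fluor reagent was added for 30 min before fluorescence was read.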
# [11] = qHTS assay to identify small molecule antagonists of the androgen receptor (AR) signaling pathway using the MDA cell line in the presence of 0.5 nM R1881 - cell viability counter screen (AID 1259242); note: nearly all actives have a fitted effect of over 45% in size; note: potency is the fitted concentration of half-maximal effect
# Procedure, shortened: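 Live-cell protease activity was measured by CellTiter-Fluor fluorescence after 30 min. Before that, MDA-kb2 MMTV-luciferase cells had 16 hr at 37C without CO2, exposed to test compounds and 0.5 nM R1881 final.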
# [12] = qHTS assay to identify small molecule HDAC inhibitors - cell viability counter screen (AID 1259365); note: nearly all actives have a fitted effect of over 50% in size; note: potency is the fitted concentration of half-maximal effect
# Procedure, shortened: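 Counter screen in wild-type HCT-116 cells: compounds dissolved in DMSO are pin-transferred onto overnight-plated cells and left 2hr at 37C. ATP-based CellTiter-Glo luminescence then measures viable cells.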
# [13] = qHTS assay to identify small molecule agonists of the sonic hedgehog signaling (Shh) pathway - cell viability counter screen (AID 1259366); note: nearly all actives have a fitted effect of over 50% in size; note: potency is the fitted concentration of half-maximal effect
# Procedure, shortened: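 Cells are plated at 2,000 per well and left 4hr at 37C, 5% CO2 before compound addition. After 23hr of treatment, CellTiter-Fluor reagent is added for 1hr at 37C and fluorescence is measured.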
# [14] = qHTS assay to identify small molecule antagonists of the sonic hedgehog signaling (Shh) pathway - cell viability counter screen (AID 1259367); note: nearly all actives have a fitted effect of over 55% in size; note: potency is the fitted concentration of half-maximal effect
# Procedure, shortened: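 Tox21 library chemicals were tested on a Gli1-Luc NIH/3T3 clone (2,000 cells/well) stimulated by conditioned medium; viability was quantified as fluorescence from CellTiter-Fluor reagent added at 23 hr.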
# [15] = qHTS assay to identify small molecule agonists of the sonic hedgehog signaling (Shh) pathway (AID 1259368; calls by dose curve; note: nearly all actives have a fitted effect of over 15% in size; note: potency is the fitted concentration of half-maximal effect)
# Procedure, shortened: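 Luminescence was read after 30 min at room temperature with luciferase reagent. Before that, 3T3Gli1-Luc cells (NIH/3T3 clone, stable Gli1-Luc reporter; 2,000/well) were exposed to compounds for 24 hr at 37C, 5% CO2, compounds being added 4 hr post-plating.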
# [16] = target: Estrogen receptor (Homo sapiens) (UniProt P03372); assay: qHTS assay to identify small molecule antagonists of the estrogen receptor alpha (ER-alpha) signaling pathway using the BG1 cell line in the presence of 0.1 nM 17-beta-estradiol (AID 1259244); note: nearly all actives have a fitted effect of over 50% in size; note: potency is the fitted concentration of half-maximal effect
# Sequence of Estrogen receptor (Homo sapiens) (P03372 whole entry, looked up): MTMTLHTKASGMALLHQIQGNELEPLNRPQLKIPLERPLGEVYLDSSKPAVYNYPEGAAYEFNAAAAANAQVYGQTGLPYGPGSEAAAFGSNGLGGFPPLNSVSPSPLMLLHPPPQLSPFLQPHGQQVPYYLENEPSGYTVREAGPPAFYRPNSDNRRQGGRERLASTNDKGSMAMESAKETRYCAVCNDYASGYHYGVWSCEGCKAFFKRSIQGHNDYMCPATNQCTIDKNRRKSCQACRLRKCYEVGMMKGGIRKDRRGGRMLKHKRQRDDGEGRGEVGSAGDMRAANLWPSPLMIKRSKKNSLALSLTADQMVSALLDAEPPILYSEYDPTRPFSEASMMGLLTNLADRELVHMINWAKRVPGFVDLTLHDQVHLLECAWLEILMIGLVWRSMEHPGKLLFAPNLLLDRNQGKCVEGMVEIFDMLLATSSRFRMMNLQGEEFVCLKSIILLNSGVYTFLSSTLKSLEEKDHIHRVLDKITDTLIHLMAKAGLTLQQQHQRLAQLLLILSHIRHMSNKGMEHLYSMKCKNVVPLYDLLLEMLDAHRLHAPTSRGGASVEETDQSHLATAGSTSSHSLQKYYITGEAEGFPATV
# Procedure, shortened: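 Luciferase luminescence (ONE-Glo, 30 min at room temperature) was read after 22 hr at 37C exposure to compounds plus 17beta-estradiol at 0.1 nM final. Cells were VM7Luc4E2 with endogenous ER-alpha and an ERE-driven luciferase, pre-cultured 5 days in hormone-depleted medium.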
# [17] = qHTS assay to identify small molecule HDAC inhibitors (AID 1259364); note: nearly all actives have a fitted effect of over 45% in size; note: potency is the fitted concentration of half-maximal effect
# Procedure, shortened: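 Luminescence read after 30 min room-temperature HDAC-Glo incubation measures cellular class I/II HDAC activity. Compounds were applied for 2 hr at 37 C to HCT-116 wild-type cells seeded the day before.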
# [18] = qHTS assay to identify small molecule phospholipidosis (PLD) inducers (AID 1259344; active = well fitted curve in the direction sought with a large enough effect; an effect the other way counts as inactive or inconclusive)
# Procedure, shortened: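 Image-based: LipidTOX Red pit count/intensity per well and per cell; HepG2, 24 h compound at 37 C, PFA fixation, Hoechst counterstain.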
# [19] = A CellTox Green Cytotoxicity Assay to monitor cytotoxicity in HepG2 cells - 8 hour (AID 1224890); note: nearly all actives have a fitted effect of over 45% in size; note: potency is the fitted concentration of half-maximal effect
# Procedure, shortened: as §2
Structure (SMILES),Potency [1],Potency [2],Potency [3],Potency [4],Potency [5],Potency [6],Potency [7],Potency [8],Potency [9],Potency [10],Potency [11],Potency [12],Potency [13],Potency [14],Potency [15],Potency [16],Potency [17],outcome [18],Potency [19]
CCCN,inactive,inactive,inactive,inactive,inactive,inactive,inactive,inactive,inactive,inactive,inactive,inactive,inactive,inactive,inactive,,,,
CCN(CC)C(=S)S,17.5 µM (active) and 4.87 µM (active) and 11 µM (active),inactive,inactive and 6.88 µM (active) and 21.9 µM (active),inactive,inactive,4.87 µM (active) and 12.3 µM (active),inactive,inactive,inactive,15.3 µM (active),,inactive,38.9 µM (active) and 13.6 µM (active) and 27.3 µM (active),7.65 µM (active) and inactive,inactive,13.6 µM (active),inactive,,
COc1c2c(cc3c1OCO3)CCN(C)C2,inactive,inactive,inactive,inactive,inactive,inactive,inactive,inactive,inactive,inactive,inactive,inactive,inactive,inactive,inactive,inactive,inactive,inactive,
O=[N+]([O-])c1cccc2cccc([N+](=O)[O-])c12,inactive,inactive,inactive,inactive,inactive,inactive,inactive,inactive,inactive,inactive,inactive,inactive,inactive,inactive,inactive,,inactive,,
CN(C)CCc1c[nH]c2ccccc12,inactive,inactive,inactive,inactive,inactive,inactive,inactive,inactive,inactive,inactive,inactive,inactive,inactive,,inactive,,inactive,inactive,
O.O.O.O.O.O.O.O=S(=O)([O-])[O-].[Co+2],inactive,inactive,inactive,inactive,inactive,inactive,inactive,inactive,,inactive,inactive,inactive,,inactive,61.5 µM (active),,,,inactive
Cc1ccc([N+](=O)[O-])[c]2c1[O][Hg]2,0.674 µM (active),inactive,2.13 µM (active),inactive,2.39 µM (active),3.38 µM (active),3.79 µM (active),,inactive,9.44 µM (active),6.68 µM (active),29.8 µM (active),2660 nM (active),3.35 µM (active),inactive,7.5 µM (active),,,3.79 µM (active)
Cc1c([N+](=O)[O-])c(C)c([N+](=O)[O-])c(C(C)(C)C)c1[N+](=O)[O-],inactive,inactive,inactive,inactive,inactive,inactive,inactive,inactive,inactive,inactive,inactive,inactive,inactive,inactive,inactive,,inactive,,
[F][Sn]([c]1ccccc1)([c]1ccccc1)[c]1ccccc1,1.74 µM (active),inactive,1.95 µM (active),5.49 µM (active),0.871 µM (active),0.49 µM (active),1.74 µM (active),6.16 µM (active),inactive,24.3 µM (active),2.17 µM (active),inactive,96.9 nM (active),0.154 µM (active),inactive,2.73 µM (active),,,
NC(=O)C(Cl)Cl,inactive,inactive,inactive,inactive,inactive,inactive,inactive,inactive,inactive,inactive,inactive,inactive,inactive,inactive,inactive,,inactive,,
CCCCC(CC)COC(=O)OOC(C)(C)C (stereo unspecified),inactive,inactive,inactive,inactive,inactive,inactive,,inactive,inactive,inactive,inactive,inactive,inactive,inactive,inactive,,inactive,,inactive
C=CC(=O)[O][Sn]([CH2]CCC)([CH2]CCC)[CH2]CCC,3.47 µM (active),inactive,0.692 µM (active),21.9 µM (active),0.549 µM (active),0.436 µM (active),0.871 µM (active),24.5 µM (active),inactive,27.3 µM (active),1.09 µM (active),19.3 µM (active),243 nM (active),1.09 µM (active),inactive,1.72 µM (active),,,
C#CCO,inactive,inactive,inactive,inactive,inactive,,inactive,inactive,inactive,inactive,inactive,inactive,inactive,inactive,inactive,inactive,inactive,,inactive
O=c1c2ccccc2c(=O)c2c1cc(Cl)c1[nH]c3c([nH]c12)c(Cl)cc1c(=O)c2ccccc2c(=O)c13,inactive,inactive,inactive,inactive,inactive,,inactive,inactive,inactive,inactive,inactive,inactive,inactive,inactive,inactive,,inactive,,inactive
[O]=[Cr][O][Cr]=[O],inactive,inactive,inactive,inactive,inactive,inactive,inactive,inactive,inactive,inactive,inactive,inactive,inactive,inactive,inactive,,,,inactive
CSSC,inactive,inactive,inactive,inactive,inactive,,inactive,inactive,inactive,inactive,inactive,inactive,inactive,inactive,inactive,,inactive,,inactive
O.O.O.O.O.O.O=S(=O)([O-])[O-].[Ni+2],inactive,inactive,inactive,inactive,inactive,inactive,inactive,inactive,,inactive,inactive,inactive,inactive,inactive,inactive,,inactive,,inactive
CC(Cc1ccc2c(c1)OCO2)NO (stereo unspecified),inactive,inactive,inactive,inactive,inactive,inactive,inactive,inactive,inactive,inactive,inactive,inactive,inactive,inactive,inactive,inactive,inactive,inactive,
[Cl-].[Cl-].[Sn+2],inactive,inactive,inactive,inactive,inactive,,inactive,inactive,inactive,inactive,inactive,inactive,inactive,inactive,inactive,,inactive,,inactive
C[N+]1(C)[C@@H]2CC[C@H]1CC(OC(=O)C(CO)c1ccccc1)C2 (stereo partly specified),inactive,inactive,inactive,inactive,inactive,inactive,inactive,inactive,inactive,inactive,inactive,inactive,inactive,inactive,inactive,,inactive,inactive,
N#CCCl,inactive,inactive,inactive,inactive,inactive,,inactive,inactive,inactive,inactive,inactive,inactive,inactive,inactive,inactive,,inactive,,inactive
COP(=S)(NC(C)C)Oc1ccc(C)cc1[N+](=O)[O-] (stereo unspecified),inactive,inactive,inactive,inactive,inactive,inactive,inactive,inactive,inactive,inactive,inactive,inactive,inactive,inactive,inactive,17.2 µM (active),inactive,,
N#CC(C#N)=NNc1cccc(Cl)c1,inactive,inactive,13.8 µM (active),inactive,,5.49 µM (active),inactive,inactive,24.5 µM (active),12.2 µM (active),2.43 µM (active),inactive,27300 nM (active),27.3 µM (active),inactive,1.09 µM (active),24.3 µM (active),,inactive
CC(C)(C)c1ccc(OP(=O)(Oc2ccccc2)Oc2ccccc2)cc1,inactive,inactive,inactive,inactive,inactive,,,inactive,inactive,inactive,inactive,inactive,inactive,inactive,inactive,inactive,inactive,,
C1=CCC=C1,inactive,inactive,inactive,inactive,,,inactive,inactive,inactive,inactive,inactive,inactive,inactive,inactive,inactive,,inactive,,inactive
CC1CN1 (stereo unspecified),inactive,inactive,inactive,,inactive,inactive,inactive,inactive,inactive,inactive,inactive,inactive,inactive,inactive,inactive,inactive,inactive,,inactive
[C-]1=CC=CC1.[Cl][Zr+2][Cl].c1cc[cH-]c1,inactive,inactive,inactive,inactive,,,,inactive,inactive,inactive,inactive,inactive,,inactive,inactive,,inactive,,inactive
N#CSCc1ccccc1,inactive,inactive,inactive,,inactive,inactive,inactive,inactive,inactive,inactive,inactive,inactive,inactive,,inactive,inactive,inactive,,inactive
CC#C[C@]1(O)CC[C@H]2[C@@H]3C[C@H](C)C4=CC(=O)CC[C@]4(C)[C@H]3CC[C@@]21C,inactive,inactive,inactive,,inactive,,inactive,inactive,2.68 µM (active),inactive,inactive,inactive,inactive,inactive,inactive,inactive,inactive,,inactive
[Cl][Hg][c]1ccccc1,2.19 µM (active),inactive,2.45 µM (active),,2.75 µM (active),1.23 µM (active),1.95 µM (active),inactive,,9.69 µM (active),8.63 µM (active),13.7 µM (active),545 nM (active),0.864 µM (active),inactive,6.11 µM (active),30.6 µM (active),,3.09 µM (active)
